Results published in PubChem BioAssay AID485347 (National Center for Advancing Translational Sciences (NCATS), 2010).
Hit rate of the full screen: of about 340,000 compounds, about 1,200 (0.35%) were called active. What follows is part of a selection rich in actives, with near analogues and random picks from the rest. A number with no mark means an inactive call.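 How the source made its calls: active means potentiation over 3 SD above the plate norm (cut at about 30% in these data); inactive means the rest.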

target: D(2) dopamine receptor (Homo sapiens) (UniProt P14416); assay: HTS Assay for Positive Allosteric Modulators of the Human D2 Dopamine Receptor: Primary Screen for Potentiators; conditions: HEK293 T-REx D2, calcium flux, EC20 dopamine potentiation; at 10 µM; stronger effect = higher value; further: 0% is about no effect
Sequence (P14416 whole entry, looked up): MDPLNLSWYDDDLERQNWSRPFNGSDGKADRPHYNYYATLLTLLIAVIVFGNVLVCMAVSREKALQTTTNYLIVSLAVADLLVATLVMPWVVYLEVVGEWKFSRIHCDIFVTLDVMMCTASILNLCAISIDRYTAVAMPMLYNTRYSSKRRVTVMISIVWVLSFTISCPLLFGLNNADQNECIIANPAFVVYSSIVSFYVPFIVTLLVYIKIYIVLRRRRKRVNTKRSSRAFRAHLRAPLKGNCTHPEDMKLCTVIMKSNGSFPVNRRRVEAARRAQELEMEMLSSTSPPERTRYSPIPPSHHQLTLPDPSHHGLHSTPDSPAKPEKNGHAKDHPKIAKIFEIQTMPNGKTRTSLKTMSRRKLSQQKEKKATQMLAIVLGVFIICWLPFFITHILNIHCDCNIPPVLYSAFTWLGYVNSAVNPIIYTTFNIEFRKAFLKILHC
Source text: NIH Chemical Genomics Center [NCGC] NIH Molecular Libraries Probe Centers Network [MLPCN] MLPCN Grant: NS064831-01 Assay Submitter (PI): David Sibley Dopamine receptors (DARs) are involved in the etiology and/or therapy of a number of neuropsychiatric and endocrine disorders. For instance, all receptor-based antiparkinsonian drugs work via stimulating the D2 DAR subtype whereas all FDA-approved antipsychotic agents are antagonists of this receptor. […] There are three different types of allosteric modulators that we are seeking, two of which will stimulate or augment receptor signaling, allosteric agonists and potentiators, while the third, allosteric antagonists, will attenuate receptor signaling. The present primary screening assay measures compound potentiation of an EC20 dopamine response by tracking calcium flux in a […], inducible Hek293 Trex D2 cell line.
Freshly passaged cells are plated in 1536 well black, clear bottom plates at a density of 4000 cells/well in 3 ul of complete media containing 1x tetracycline inducer. After an overnight incubation at 30 C in 5% CO2, cells are loaded with 2 ul of the no wash Calcium Assay Kit (ABD Bioquest) and incubated at room temperature for 30 to 90 minutes. A 10 cycle (1 second/cycle) baseline measurement is taken and then the FDSS online 1536 pintool delivers 23 nl of compound library (as well as dopamine controls) to the plate. The plate is measured for kinetically at 1 cycle/sec for 180 seconds and is considered to be the agonist portion of the assay (eg, compounds which activate a positive calcium response during this portion are flagged as potential agonists). Following the 180 second read, 1 ul of an EC20 of dopamine is delivered by an onboard pipette head. Measurements are taken kinetically for an additional 180 seconds.

In order of falling potentiation:
1. CCOc1ccccc1C1CC(c2ccccc2)Nc2nc(N)nn21 (stereo not given)  14.5%
2. CCN(CC(=O)Nc1ccccc1OC)C(=O)Cn1cnc2ccccc2c1=O  11.8%
3. Cc1sc2nc(CC(N)=O)[nH]c(=O)c2c1-c1ccccc1  9.95%
4. CSc1ccc(CCNC(=O)c2ccc3c(c2)nc2n3CCOC2)cc1  8.52%
5. CCOC(=O)c1ccc(NC(=S)N2CCCC2)cc1  8.15%
6. COc1cc(CNC(=O)c2cc3n(n2)CCCN(Cc2cccc(F)c2)C3=O)cc(OC)c1OC  7.44%
7. CCN(CC(=O)Nc1ccccc1OC)C(=O)CC1CC2CCC1C2 (stereo not given)  5.39%
8. Cc1ccc(C2C=C(c3ccc(Cl)cc3)Nc3nc(NC(=O)CCC(=O)O)nn32)cc1 (stereo not given)  5.1%
9. COc1ccc(C)cc1NC(=O)COCc1cc(-c2cccs2)on1  3.43%
10. Clc1ccc(C2CC(c3cccs3)n3ncnc3N2)cc1Cl (stereo not given)  -0.578%
11. O=C(CCS(=O)(=O)c1ccccc1)N(Cc1cccnc1)c1nc2c(F)cccc2s1  -2.05%
12. CCN(c1ccccc1)S(=O)(=O)c1cc(C(=O)NCc2ccccn2)ccc1C  -2.26%
13. Cc1ccc(C)c(Oc2c(C(F)(F)F)oc3c(CN4CCN(C)CC4)c(O)ccc3c2=O)c1  -2.95%
14. CCOc1ccc(CNCc2c(C(=O)O)c(C)n(Cc3cccc(OC)c3)c2C)cc1OC  -3.84%
15. CCOc1ccc(NC(=S)N2CCC(N(C)CC3CCCO3)CC2)cc1 (stereo not given)  -4.46%
16. Cc1cc(C)cc(OCC(=O)Nc2c(C(=O)c3ccccc3)oc3ccccc23)c1  -6.36%
17. Cc1ccc(NC(=O)c2oc3ccccc3c2NC(=O)Cc2cccs2)cc1  -10%
18. CN(c1ccc(C(=O)NCCC2=CCCCC2)cc1)S(C)(=O)=O  -10.3%
19. COc1cccc(C(=O)c2sc3nc(-c4ccccc4)cc(C(F)(F)F)c3c2N)c1  -10.4%
20. Cc1ccc(-c2nn(CCC(=O)Nc3ccc(Cl)c(Cl)c3)c(=O)c3ccccc23)cc1  -14.9%

For `CCCN(CC(=O)Nc1ccccc1OC)C(=O)CCC(=O)c1ccc(F)cc1`, the potentiation was 30.4% (active).
`CN(c1ccc(C(=O)NCc2ccccn2)cc1)S(C)(=O)=O` was tested, and the potentiation was 42.4% (active).
With `NC(=O)c1sc2nc3c(c(-c4ccccc4)c2c1N)CCC3` the potentiation was 37.2% (active).
For `FC(F)Oc1ccccc1C1CC(c2ccc(Br)s2)Nc2ncnn21` (stereo not given), the potentiation was 31.8% (active).
In the case of `CCOc1ccc(NC(=S)N2CCCCCC2)cc1`, the potentiation is reported as 30.1% (active).
